Reference: PubChem BioAssay (NCATS)
Inconclusive results are not listed. Activity calls are given as the source filed them. Calls follow the shape of the dose curve; as a rule, active = well fitted curve in the direction sought with a large enough effect; inconclusive = small, poorly fitted or top-dose-only effect, or another doubt; inactive = no such curve, though single readings can be large; an effect the other way counts as inactive or inconclusive.

Assays:
[1] = biological target: ATP-dependent 6-phosphofructokinase (Trypanosoma brucei brucei) (UniProt O15648); test: qHTS Assay to Find Inhibitors of T. brucei phosphofructokinase: hit validation (AID 492961);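 also: luminescence reports ADP formed as PFK phosphorylates fructose-6-phosphate with ATP; % is scaled to controls: 0 for no effect and ±100 for the full control effect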
ATP-dependent 6-phosphofructokinase (Trypanosoma brucei brucei), sequence (O15648 whole entry, looked up): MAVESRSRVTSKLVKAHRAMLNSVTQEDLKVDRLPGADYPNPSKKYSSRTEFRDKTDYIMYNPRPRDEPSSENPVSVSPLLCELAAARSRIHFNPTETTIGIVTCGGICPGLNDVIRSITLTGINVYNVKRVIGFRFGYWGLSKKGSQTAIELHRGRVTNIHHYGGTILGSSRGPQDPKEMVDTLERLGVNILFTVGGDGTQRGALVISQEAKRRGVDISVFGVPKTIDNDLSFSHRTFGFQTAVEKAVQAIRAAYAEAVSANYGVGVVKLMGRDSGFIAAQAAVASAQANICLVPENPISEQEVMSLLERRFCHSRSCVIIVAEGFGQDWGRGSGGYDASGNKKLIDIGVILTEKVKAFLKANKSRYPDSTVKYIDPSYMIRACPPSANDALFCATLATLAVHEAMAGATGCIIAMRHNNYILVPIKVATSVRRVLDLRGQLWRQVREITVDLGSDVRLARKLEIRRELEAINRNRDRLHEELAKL
Method in brief: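 Reaction: 0.1 M triethanolamine pH 8.0, 5 mM MgCl2, F6P 0.5 mM, ATP 0.1 mM, PFK 1.25 nM, 45 min RT. Read-out: ADP-Glo luminescence. Analysis: concentration-response fits, classed by r2 and efficacy.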

[2] = qHTS profiling for inhibitors of Plasmodium falciparum proliferation (AID 504749); also: potency is read from the fitted curve at half-maximal effect;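 as to activity, negative = inhibition: 0% = DMSO vehicle and full inhibition = artemisinin control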; as to all read-outs here: nearly all actives have a fitted effect of over 60% in size; conditions: P. falciparum in erythrocytes, SYBR Green DNA, 72 h; for activity, negative = inhibition: at 28.7 µM (top of the series)
Method in brief: (§1)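 Quantitative HTS: compounds pinned into medium, infected erythrocytes added (0.3% parasitemia, 2.5% hematocrit), 72 h culture at 37 C under 5% CO2. Saponin/Triton lysis with SYBR Green I, overnight RT, then fluorescence read.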

3D7 = test: as above; conditions: P. falciparum in erythrocytes, SYBR Green DNA, 72 h; series mostly up to 28.7 µM
Method in brief: as §1

AA1029 = test: as above; conditions: P. falciparum in erythrocytes, SYBR Green DNA, 72 h; series mostly up to 28.7 µM
Method in brief: as §1

AS120 = test: as above; conditions: P. falciparum in erythrocytes, SYBR Green DNA, 72 h; series mostly up to 28.7 µM
Method in brief: as §1

ATS189 = test: as above; conditions: P. falciparum in erythrocytes, SYBR Green DNA, 72 h; series mostly up to 28.7 µM
Method in brief: as §1

CP185 = test: as above; conditions: P. falciparum in erythrocytes, SYBR Green DNA, 72 h; series mostly up to 28.7 µM
Method in brief: as §1

CP191 = test: as above; conditions: P. falciparum in erythrocytes, SYBR Green DNA, 72 h; series mostly up to 28.7 µM
Method in brief: as §1

CP211 = test: as above; conditions: P. falciparum in erythrocytes, SYBR Green DNA, 72 h; series mostly up to 28.7 µM
Method in brief: as §1

CP217 = test: as above; conditions: P. falciparum in erythrocytes, SYBR Green DNA, 72 h; series mostly up to 28.7 µM
Method in brief: as §1

CP238 = test: as above; conditions: P. falciparum in erythrocytes, SYBR Green DNA, 72 h; series mostly up to 28.7 µM
Method in brief: as §1

CP252 = test: as above; conditions: P. falciparum in erythrocytes, SYBR Green DNA, 72 h; series mostly up to 28.7 µM
Method in brief: as §1

CP262 = test: as above; conditions: P. falciparum in erythrocytes, SYBR Green DNA, 72 h; series mostly up to 28.7 µM
Method in brief: as §1

CP265 = test: as above; conditions: P. falciparum in erythrocytes, SYBR Green DNA, 72 h; series mostly up to 28.7 µM
Method in brief: as §1

CP286 = test: as above; conditions: P. falciparum in erythrocytes, SYBR Green DNA, 72 h; series mostly up to 28.7 µM
Method in brief: as §1

Dd2 = test: as above; conditions: P. falciparum in erythrocytes, SYBR Green DNA, 72 h; series mostly up to 28.7 µM
Method in brief: as §1

N140 = test: as above; conditions: P. falciparum in erythrocytes, SYBR Green DNA, 72 h; series mostly up to 28.7 µM
Method in brief: as §1

P94_40 = test: as above; conditions: P. falciparum in erythrocytes, SYBR Green DNA, 72 h; series mostly up to 28.7 µM
Method in brief: as §1

TAB109 = test: as above; conditions: P. falciparum in erythrocytes, SYBR Green DNA, 72 h; series mostly up to 28.7 µM
Method in brief: as §1

FAB9 = test: as above; conditions: P. falciparum in erythrocytes, SYBR Green DNA, 72 h; series mostly up to 28.7 µM
Method in brief: as §1

CO[C@H]1C[C@@H]2CC[C@@H](C)[C@@](O)(O2)C(=O)C(=O)N2CCCC[C@H]2C(=O)O[C@H]([C@H](C)C[C@@H]2CC[C@@H](O)[C@H](OC)C2)CC(=O)[C@H](C)/C=C(\C)[C@@H](O)[C@@H](OC)C(=O)[C@H](C)C[C@H](C)/C=C/C=C/C=C/1C
active: Potency ([2]; parasite line A) 3.55 µM | Potency ([2]; parasite line B) 1.78 µM | Potency (3D7) 2.82 µM | Potency (AA1029) 2.51 µM | Potency (AS120) 1.78 µM | Potency (ATS189) 3.55 µM | Potency (CP185) 5.62 µM | Potency (CP191) 2.24 µM | Potency (CP211) 4.26 µM | Potency (CP217) 3.16 µM | Potency (CP238) 3.98 µM | Potency (CP252) 2.82 µM | Potency (CP262) 4.78 µM | Potency (CP265) 3.16 µM | Potency (CP286) 5.01 µM | Potency (Dd2) 2.82 µM | Potency (N140) 1.58 µM | Potency (P94_40) 2.24 µM | Potency (TAB109) 2.24 µM
inactive: Potency [1]

Cc1ccccc1N1C(=O)c2cc(N)ccc2N/C1=C\F
inactive: Potency [1] | activity, negative = inhibition ([2]; parasite line A) -6.61% | activity, negative = inhibition ([2]; parasite line B) -18.2% | Potency (3D7) | Potency (AA1029) | Potency (AS120) | Potency (ATS189) | Potency (CP185) | Potency (CP191) | Potency (CP211) | Potency (CP217) | Potency (CP238) | Potency (CP252) | Potency (CP262) | Potency (CP265) | Potency (CP286) | Potency (Dd2) | Potency (FAB9) | Potency (N140) | Potency (P94_40) | Potency (TAB109)

CO/N=C(/C(=O)N[C@@H]1C(=O)N2C(C(=O)O)=C(CSc3cnns3)CS[C@H]12)c1csc(N)n1
inactive: Potency [1] | activity, negative = inhibition ([2]; parasite line A) 8.36% | activity, negative = inhibition ([2]; parasite line B) 11.8% | Potency (3D7) | Potency (AA1029) | Potency (AS120) | Potency (ATS189) | Potency (CP185) | Potency (CP191) | Potency (CP211) | Potency (CP217) | Potency (CP238) | Potency (CP252) | Potency (CP262) | Potency (CP265) | Potency (CP286) | Potency (Dd2) | Potency (FAB9) | Potency (N140) | Potency (P94_40)

NC(=O)c1ncn(C2OC(CO)C(O)C2O)c1N (centres undefined)
inactive: Potency [1] | activity, negative = inhibition ([2]; parasite line A) 3.47% | activity, negative = inhibition ([2]; parasite line B) 6.51% | Potency (3D7) | Potency (AA1029) | Potency (AS120) | Potency (ATS189) | Potency (CP185) | Potency (CP191) | Potency (CP211) | Potency (CP217) | Potency (CP238) | Potency (CP252) | Potency (CP262) | Potency (CP265) | Potency (CP286) | Potency (Dd2) | Potency (FAB9) | Potency (N140) | Potency (P94_40) | Potency (TAB109)

Nc1nc(F)nc2c1ncn2[C@@H]1O[C@H](CO)[C@@H](O)[C@H]1O
inactive: Potency [1] | activity, negative = inhibition ([2]; parasite line A) 9.43% | activity, negative = inhibition ([2]; parasite line B) 14.2% | Potency (3D7) | Potency (AA1029) | Potency (AS120) | Potency (ATS189) | Potency (CP185) | Potency (CP191) | Potency (CP211) | Potency (CP217) | Potency (CP238) | Potency (CP252) | Potency (CP262) | Potency (CP265) | Potency (CP286) | Potency (Dd2) | Potency (FAB9) | Potency (N140) | Potency (P94_40) | Potency (TAB109)

C[S+](C)CC[C@H](N)C(=O)O
inactive: Potency [1] | activity, negative = inhibition ([2]; parasite line A) 2.14% | activity, negative = inhibition ([2]; parasite line B) 12.4% | Potency (3D7) | Potency (AA1029) | Potency (AS120) | Potency (ATS189) | Potency (CP185) | Potency (CP191) | Potency (CP211) | Potency (CP217) | Potency (CP238) | Potency (CP252) | Potency (CP262) | Potency (CP265) | Potency (CP286) | Potency (Dd2) | Potency (FAB9) | Potency (N140) | Potency (P94_40) | Potency (TAB109)

NC(=O)C1CC2(NC(=O)NC2=O)c2cc(F)ccc2O1 (centres undefined)
inactive: Potency [1] | activity, negative = inhibition ([2]; parasite line A) 9.13% | activity, negative = inhibition ([2]; parasite line B) 7.45% | Potency (3D7) | Potency (AA1029) | Potency (AS120) | Potency (ATS189) | Potency (CP185) | Potency (CP191) | Potency (CP211) | Potency (CP217) | Potency (CP238) | Potency (CP252) | Potency (CP262) | Potency (CP265) | Potency (CP286) | Potency (Dd2) | Potency (FAB9) | Potency (N140) | Potency (P94_40) | Potency (TAB109)

CC(O)C1CCC2C3CCC4CC(O)CCC4(C)C3CCC12C (centres undefined)
inactive: Potency [1] | activity, negative = inhibition ([2]; parasite line A) 11.7% | activity, negative = inhibition ([2]; parasite line B) 5.42% | Potency (3D7) | Potency (AA1029) | Potency (AS120) | Potency (ATS189) | Potency (CP185) | Potency (CP191) | Potency (CP211) | Potency (CP217) | Potency (CP238) | Potency (CP252) | Potency (CP262) | Potency (CP265) | Potency (CP286) | Potency (Dd2) | Potency (FAB9) | Potency (N140) | Potency (P94_40) | Potency (TAB109)

C[C@@H]1CC2C3CCC4=CC(=O)C=C[C@]4(C)[C@@]3(F)[C@@H](O)C[C@]2(C)[C@@]1(O)C(=O)COC(=O)c1cccc(S(=O)(=O)O)c1 (some centres undefined)
inactive: Potency [1] | activity, negative = inhibition ([2]; parasite line A) 4.33% | activity, negative = inhibition ([2]; parasite line B) -2.2% | Potency (3D7) | Potency (AA1029) | Potency (AS120) | Potency (ATS189) | Potency (CP185) | Potency (CP191) | Potency (CP211) | Potency (CP217) | Potency (CP238) | Potency (CP252) | Potency (CP262) | Potency (CP265) | Potency (CP286) | Potency (Dd2) | Potency (FAB9) | Potency (N140) | Potency (P94_40) | Potency (TAB109)

CC(=O)C1(O)Cc2c(O)c3c(c(O)c2C(OC2CC(N)C(O)C(C)O2)C1)C(=O)c1c(O)cccc1C3=O (centres undefined)
inactive: Potency [1]
active: Potency ([2]; parasite line A) 5.01 µM | Potency ([2]; parasite line B) 11.2 µM | Potency (3D7) 3.16 µM | Potency (AA1029) 5.01 µM | Potency (AS120) 4.47 µM | Potency (ATS189) 8.91 µM | Potency (CP185) 7.94 µM | Potency (CP191) 5.01 µM | Potency (CP211) 9.53 µM | Potency (CP217) 10 µM | Potency (CP238) 8.91 µM | Potency (CP252) 8.91 µM | Potency (CP262) 12 µM | Potency (CP265) 10 µM | Potency (CP286) 3.16 µM | Potency (Dd2) 4.47 µM | Potency (FAB9) 11.2 µM | Potency (N140) 7.08 µM | Potency (P94_40) 5.01 µM | Potency (TAB109) 5.62 µM

CCCCCOC(=O)Nc1nc(=O)n(C2O[C@H](C)[C@@H](O)[C@@H]2O)cc1F (some centres undefined)
inactive: Potency [1] | activity, negative = inhibition ([2]; parasite line A) -10.4% | activity, negative = inhibition ([2]; parasite line B) 12.5% | Potency (3D7) | Potency (AA1029) | Potency (AS120) | Potency (ATS189) | Potency (CP185) | Potency (CP211) | Potency (CP217) | Potency (CP238) | Potency (CP252) | Potency (CP262) | Potency (CP265) | Potency (CP286) | Potency (Dd2) | Potency (FAB9) | Potency (N140) | Potency (P94_40) | Potency (TAB109)
active: Potency (CP191) 8.91 µM
